Data reported in PubChem BioAssay (NCI).
This is part of a sample that, as a whole, favours compounds with a hit. Of some 79,000 tested, about 15% had one in any assay. Unmarked numbers belong to inactive results. Activity calls are given as the source filed them. Rule as the data show it: active = growth inhibition above about 70%; inactive = the rest.

What was measured:
[1] = NCI Yeast Anticancer Drug Screen. Data for the rad50 strain (AID 155);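 also: 0% = growth of vehicle-only cultures of the same strain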; settings: S. cerevisiae rad50 strain growth inhibition; at 50.0 µM; stronger effect = higher value
How it was run: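 Compounds were tested on a yeast strain with an engineered DNA damage repair alteration; the reported value is growth inhibition normalised to vehicle treatment.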

[2] = NCI Yeast Anticancer Drug Screen. Data for the mec2-1 strain (AID 157); settings: S. cerevisiae mec2-1 strain, at 50.0 µM, stronger effect = higher value
How it was run: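 Yeast mec2-1 mutant treated with compound. Readout: growth inhibition vs vehicle controls.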

[3] = NCI Yeast Anticancer Drug Screen. Data for the sgs1 mgt1 strain (AID 161);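 also: 0% = growth of cultures given vehicle only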; settings: S. cerevisiae sgs1 mgt1 strain, at 50.0 µM, stronger effect = higher value
How it was run: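 Mutant yeast exposed to compound; growth scored against vehicle-only wells.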

[4] = NCI Yeast Anticancer Drug Screen. Data for the cln2 rad14 strain (AID 165);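 also: 0% = growth equal to vehicle treated cultures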; settings: S. cerevisiae cln2 rad14 strain, at 50.0 µM, stronger effect = higher value
How it was run: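 cln2 rad14 yeast strain; compound exposure; growth inhibition read vs vehicle controls.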

[5] = NCI Yeast Anticancer Drug Screen. Data for the bub3 strain (AID 167); settings: S. cerevisiae bub3 mutant strain, at 50.0 µM, stronger effect = higher value
How it was run: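 Growth of a checkpoint-deficient yeast mutant is measured after compound exposure. Values represent inhibition relative to vehicle.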

[6] = NCI Yeast Anticancer Drug Screen. Data for the mlh1 rad18 strain (AID 175); settings: S. cerevisiae mlh1 rad18 strain growth inhibition; at 50.0 µM; stronger effect = higher value
How it was run: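 Yeast w/ defined DNA-repair lesions; compound exposure; growth vs vehicle controls → % inhibition.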

Structure (SMILES) | growth inhibition [1] | growth inhibition [2] | growth inhibition [3] | growth inhibition [4] | growth inhibition [5] | growth inhibition [6]
CN1CCCCC1C[CH2][Sn]([c]1ccccc1)([c]1ccccc1)[c]1ccccc1 (stereo unspecified) | 99.6% (active) | 99.5% (active) | 99.7% (active) | 99.2% (active) | 99.2% (active) | 99.5% (active)
NC(=O)CC(NC(=O)C(F)(F)F)C(=O)O (stereo unspecified) | -15.3% | -22.9% | -13.4% | -6.85% | -14.2% | -24.2%
CCC(C)(O)P(=O)(O)O (stereo unspecified) | 5.15% | 7.1% | 0.35% | -30.4% | 0.85% | 7.6%
CC(=O)NCc1cccc[n+]1[O-] | 14.8% | -12% | -3.8% | -59.3% | -6.85% | -7.2%
COc1ccc(C(O)C(NCCO)c2ccccc2)cc1 (stereo unspecified) | -1.3% | -19.5% | 4.8% | 7.15% | -3.85% | 7.85%
O=S(=O)(CCc1ccccc1)c1nc2ccccc2s1 | -1.5% | -1.85% | -2.8% | -11.9% | -37.5% | -11.5%
CC(C)(C)NC(=O)Oc1ccc(Br)cc1Br | -1.5% | 14.4% | 18.6% | -14.2% | 9.75% | 21.2%
O=[N+]([O-])c1ccc(Nc2ccccc2)c([N+](=O)[O-])c1 | 2.4% | -12.8% | -1.4% | -32.2% | -7.05% | 8.5%
O=C(Nc1ccn(C2CCC(COC(c3ccccc3)(c3ccccc3)c3ccccc3)O2)c(=O)n1)c1ccccc1 (stereo unspecified) | 8.05% | 19.4% | 27.6% | -25% | -26.2% | 16.9%
O=C(c1nc2ccc([N+](=O)[O-])cc2[nH]c1=O)C(O)c1ccc2c(c1)OCO2 (stereo unspecified) | 32.4% | -9.25% | -11.1% | 11.1% | -1.25% | 0.35%
CCOC(=O)/C=C1\NCCc2ccccc21 | -6.85% | 1.45% | 8.5% | 24% | 4.8% | 4.55%
CC1(C)CNC[C@](C)(OCCCO[C@@]2(C)CNCC(C)(C)NC2=O)C(=O)N1 | -11.4% | -33.5% | -21.2% | 25.6% | 3.95% | -9.45%
CCCOc1cc2c(cc1C(C)(C)c1ccccc1)OCO2 | -16.9% | -18.6% | -12.7% | -27.9% | -3.5% | -15.4%
NC(=O)NC(=O)N/N=C/c1ccccc1 | 23.2% | 2.4% | 2.8% | 4.15% | 7.6% | 14.9%
O=C(c1ccccc1)N1OC2C=CC1CC2 (stereo unspecified) | 4.6% | 4.6% | 5.1% | -34.2% | -2.1% | -1.8%
C=C(C)S(=O)(=O)c1ccc(C)cc1 | 11.3% | -16.4% | -5.7% | -15.3% | 12% | 11.8%
C=CCC(OC(=O)C=C(C)C)c1ccc2c(c1)OCO2 (stereo unspecified) | -23.6% | -31.9% | -6.65% | -5.5% | 38.8% | 6.3%
O=C(SCc1ccccc1)C(O)c1ccccc1 (stereo unspecified) | 1.95% | 6.9% | 15.7% | -24.6% | 19.3% | 5.2%
O=C(COc1ccccc1)OC1CCCC1 | 17.6% | -13.4% | -9.8% | -1.9% | -3.05% | 4.55%
O=C(Oc1ccccc1)Oc1c(Cl)cc([N+](=O)[O-])cc1[N+](=O)[O-] | 25% | 1.4% | 5.25% | 10.9% | 0.45% | 15.5%
CC(C)N(C=C(C#N)C#N)C(C)C | 15.5% | 7.5% | -0.4% | -57.5% | 3.75% | 4.6%

Structure (SMILES) | growth inhibition [1] | growth inhibition [2] | growth inhibition [3] | growth inhibition [4] | growth inhibition [5] | growth inhibition [6]
COc1ccc2[nH]cc(C=O)c2c1 | 13.3% | -2.95% | -1.65% | 7.25% | -2.1% | 3.5%
c1ccc(-c2nc(-c3ccccc3)n3nc4c(c3c2-c2ccccc2)CCCCCC4)cc1 | -6.65% | 5.65% | -19.6% | -8.55% | -0.35% | 0.2%
O=C(c1ccccc1)c1cc(Cl)ccc1NCC(O)COc1ccc(Cl)cc1 (stereo unspecified) | -12.8% | 7.05% | -33% | -12.6% | -0.45% | -10.1%
Cc1ccc(Br)c([N+](=O)[O-])c1 | 5.1% | -4.75% | 2.1% | 5.85% | -0.2% | 1.75%
Nc1nc2c(c(-c3ccccc3)n1)CN(CCCC(=O)O)C2=O | 5.75% | 14.8% | 3.7% | -3% | 11.9% | -0.45%
CCC(C)(C)c1ccc(O)c(CNCCO)c1 | 26.8% | -2.55% | 2.9% | -18.9% | 7.55% | 8.85%
CN(C=O)c1ccc(C(=O)O)cc1 | 4.35% | 11.9% | -6.25% | 2% | 17.6% | 10.6%
O=C(O)/C=C\C(Cl)(Cl)Cl | -6.35% | -6.6% | -6.7% | 4.15% | -41% | -13.4%
CCC(C)CCC(C)(O)CC (stereo unspecified) | 9.7% | -9.9% | -5.4% | -43.1% | 16.2% | 1.35%
S=C(Nc1c2c(nc3ccccc13)CCCC2)Nc1c2c(nc3ccccc13)CCCC2 | -14.9% | 9.55% | -0.3% | 9.8% | -17.9% | 12%
CC(=O)OCC(=O)[C@@]1(O)CC[C@H]2[C@@H]3CCC4=CC(=O)CC[C@]4(C)[C@H]3C(=O)C[C@@]21C | -25.1% | -23.6% | -6.85% | 4.2% | -17.9% | -21.3%
Cc1nccn1C(C)c1ccccc1 (stereo unspecified) | -9.8% | -19.9% | -16.2% | -95.3% | 0.35% | -25.4%
CC(=O)NC1=NCC(CSc2nc3ccccc3s2)S1 (stereo unspecified) | -8.45% | -14.3% | 5.65% | -26.2% | 9.7% | 4.3%
CC1(Br)S(=O)(=O)OCCOS1(=O)=O | -23% | -15.9% | -12.3% | 6.1% | -24.2% | -42.5%
CCCC[N+](CCCC)(CCCC)CC(=O)[O-] | 5.7% | -3.1% | -19.8% | -45.1% | -8.3% | -24.6%
Cn1c(=O)c2conc2n(-c2ccc(Cl)cc2)c1=O | 11.2% | -0.1% | -12.2% | -19.9% | 2.55% | -3.25%
CC(=O)O[C@@H]1C[C@H](C)CC(C)(C)C1 | 3.35% | 5.75% | -10.6% | -3.7% | 0.4% | -3.1%
C(=C\c1csnn1)/c1cccnc1 | 29.9% | -1.95% | 2.05% | 6.35% | 9.3% | 5.75%
O=C(c1ccc(F)cc1)c1ccc2ccccc2c1C(=O)O | 4.4% | 7.65% | 13.1% | 14.3% | 38.2% | -11.3%
CSC1=NC=C(C#N)C2=NC(c3c(F)cccc3Cl)NN12 (stereo unspecified) | 30.3% | 7.65% | 35.3% | 26.2% | 24.6% | 26.8%
